Compound activity: PubChem BioAssay, National Center for Advancing Translational Sciences (NCATS)
SMN2 splice up – increases expression of the SMN2 splice variant | HEK293 SMN2-luciferase splicing reporter, luminescence, 30-36 h | Potency, µM (doses to about 46.1 µM), actives largely listed as activators | 210,000 compounds, 2.8% hits; further: nearly all actives have a fitted effect of over 55% in size
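HEK293 cells carry an SMN2 […]–luciferase reporter in which exon 7 inclusion puts luciferase in frame. Cells were plated 10-12 h before compound addition, then incubated 30-36 h at 37C. ONE-Glo luminescence was read; sodium butyrate at 4.5 mM final served as control.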
Rab9 prom act – Rab9 promoter activation; Huh7 Rab9 promoter-luciferase reporter, luminescence, 24 h; Potency, µM (top dose mostly 9.22 µM), actives largely listed as activators; 320,000 compounds, 2.8% hits; further: nearly all actives have a fitted effect of over 60% in size
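Rab9 promoter-driven luciferase in stably transfected Huh7 cells; 1500 cells/well rested 2 h, exposed to compound in DMSO for 24 h at 37 °C, 5% CO2. Luminescence read 10 min after adding luciferase reagent at ambient temperature.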
NPC1 promoter act – NPC1 promoter activation | Potency, µM (top dose mostly 9.22 µM), most hits filed as activators | Huh7 NPC1 promoter luciferase reporter, 24 h | 320,000 compounds, 2.4% hits | AID 485313; further: nearly all actives have a fitted effect of over 60% in size
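Huh7 reporter cells (NPC1 promoter driving luciferase) are dosed with compound for 24 h at 37 °C, 5% CO2; luciferase detection reagent is then added and luminescence measured after 10 min at ambient temperature.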
ELG1 genotoxic – genotoxicity induction in ELG1-luciferase HEK293T cells. HEK293T ELG1-luciferase reporter, luminescence, 16 h. Potency, µM (series often up to 46 µM), usual class: activators. 330,000 compounds, 1.3% hits; further: nearly all actives have a fitted effect of over 60% in size
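HEK293T cells expressing luciferase-tagged ELG1 were exposed to compound or DMSO vehicle for 16 hr at 37 °C and 5% CO2. Luciferase activity was then measured with ONE-Glo after 30 min at room temperature.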
FLuc counter – inhibits or activates purified firefly luciferase, miR-21 counter-screen. AID 588342. P08659. 360,000 compounds, 6.9% hits. purified FLuc, Km substrates, luminescence inhibition. Potency, µM (top dose mostly 57.5 µM), usual class: inhibitors; further: nearly all actives have a fitted effect of over 55% in size
Target sequence (P08659 whole entry, looked up): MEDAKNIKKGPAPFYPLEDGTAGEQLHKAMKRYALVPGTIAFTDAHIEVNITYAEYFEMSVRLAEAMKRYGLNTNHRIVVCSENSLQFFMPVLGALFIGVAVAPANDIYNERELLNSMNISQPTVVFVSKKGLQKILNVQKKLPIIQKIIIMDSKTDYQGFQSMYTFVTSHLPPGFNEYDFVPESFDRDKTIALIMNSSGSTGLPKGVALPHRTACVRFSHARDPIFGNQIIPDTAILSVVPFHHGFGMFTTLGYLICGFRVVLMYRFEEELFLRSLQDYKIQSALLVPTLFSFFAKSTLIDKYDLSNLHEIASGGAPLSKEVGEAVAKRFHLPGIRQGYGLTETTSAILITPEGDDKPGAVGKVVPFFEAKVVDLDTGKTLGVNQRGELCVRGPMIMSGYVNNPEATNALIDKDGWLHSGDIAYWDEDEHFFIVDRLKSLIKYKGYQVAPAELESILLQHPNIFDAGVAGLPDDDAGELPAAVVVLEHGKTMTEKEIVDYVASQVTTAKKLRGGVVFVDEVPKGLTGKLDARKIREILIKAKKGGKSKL
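Biochemical qHTS of compounds, final roughly 60 µM downward over six points, against 10 nM purified firefly luciferase using Km concentrations of substrates (10 uM D-luciferin, 10 uM ATP) in Tris acetate pH 7.5 buffer; luminescence output.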
Of the large screens only hits and unclear results are named; the others gave an inactive call. Hits are enriched below; roughly 7.4% of the tested compounds scored in any of these assays. The call rests on the fitted dose curve; in most records, active means well fitted curve in the direction sought with a large enough effect; inconclusive means small, poorly fitted or top-dose-only effect, or another doubt; inactive means no such curve, though single readings can be large; an effect the other way counts as inactive or inconclusive.

CCOc1ccc(-c2n[nH]c(=S)o2)cc1	FLuc counter 11µM
CC(C)[C@H](NC(=O)C1CCCC1)c1nc2ccccc2[nH]1	none
O=C(c1cccc(F)c1)N1CCC2(CC1)CN(C(c1ccccc1)c1ccccc1)C2	none (no result: Rab9 prom act, NPC1 promoter act, ELG1 genotoxic, FLuc counter)
CCC(C)n1c(=N)c(S(=O)(=O)c2ccc(C)cc2)cc2c(=O)n3cc(C)ccc3nc21 (stereo not given)	none (no result: Rab9 prom act, NPC1 promoter act, ELG1 genotoxic)
COc1ccccc1-c1cc2nc(C)c(CCC(=O)NCCc3cccc(C)c3)c(C)n2n1	none (no result: Rab9 prom act, NPC1 promoter act, ELG1 genotoxic)
Cc1oc(C(=O)Nc2ccc(C(=O)O)cc2)cc1COc1ccccc1	FLuc counter 10.7µM
O=C(CN1C(=O)c2ccccc2S1(=O)=O)N1CCCCC1	Rab9 prom act 2.5µM, NPC1 promoter act inconclusive, ELG1 genotoxic 16µM (no result: SMN2 splice up)
COc1cc(/C=C2/C(=O)NN(c3ccc(Cl)cc3)C2=O)ccc1OC(=O)c1ccco1	FLuc counter 24µM
Cc1ccc(C(=O)O)c(C(=O)Nc2nc3ccccc3s2)c1	FLuc counter 15.1µM (no result: SMN2 splice up)
O=C(CN1C(=O)c2ccccc2S1(=O)=O)c1ccccc1Cl	Rab9 prom act inconclusive, FLuc counter 3µM (no result: SMN2 splice up)
COc1cccc(Nc2nc(-c3sc(N)nc3C)cs2)c1	SMN2 splice up inconclusive, Rab9 prom act inconclusive, ELG1 genotoxic inconclusive, FLuc counter 13.5µM
Cc1cccc(-c2nc(Cn3c(SCc4cc(C)ccc4C)nc4ccncc43)c(C)o2)c1	none (no result: Rab9 prom act, NPC1 promoter act, ELG1 genotoxic)
Cc1[nH]n(-c2ccccc2)c(=O)c1N=Nc1ccc(F)cc1	Rab9 prom act inconclusive, ELG1 genotoxic inconclusive, FLuc counter 2.7µM (no result: SMN2 splice up)
O=C(Nc1c(C(=O)Nc2ccc(F)cc2)oc2ccccc12)c1ccccc1F	FLuc counter inconclusive (no result: Rab9 prom act, NPC1 promoter act, ELG1 genotoxic)
Cc1ccc(Nc2nc(CSc3nnnn3-c3ccccc3)cs2)cc1	FLuc counter 16.9µM (no result: Rab9 prom act, NPC1 promoter act, ELG1 genotoxic)
CCOC(=O)C1CCN(S(=O)(=O)c2cc(-c3cc(C)no3)ccc2OC)CC1	none (no result: SMN2 splice up, Rab9 prom act, NPC1 promoter act, ELG1 genotoxic)
CCOC(=O)CSc1nc2ccc(NC(=O)c3ccc(C)cc3)cc2s1	FLuc counter 5.4µM (no result: SMN2 splice up, Rab9 prom act, NPC1 promoter act, ELG1 genotoxic)
Cc1csc(Nc2ccc(Cl)cc2)n1	SMN2 splice up inconclusive, Rab9 prom act inconclusive, NPC1 promoter act inconclusive, ELG1 genotoxic inconclusive, FLuc counter 12µM
CCOc1ccc(-c2nn[nH]n2)cc1OCC	none
O=C1CCN(Cc2ccccc2)CCN1CCSc1ccccc1	Rab9 prom act 4.5µM, NPC1 promoter act inconclusive, ELG1 genotoxic inconclusive, FLuc counter 13µM (no result: SMN2 splice up)
O=C(Nc1nccs1)c1ccc2c(=O)n3c(nc2c1)CCCCC3	Rab9 prom act 3.2µM, NPC1 promoter act 2.8µM, FLuc counter 11µM (no result: SMN2 splice up)
C=C1C2CC[C@]3(CCC4[C@@]5(C)CCC[C@@]4(CN(CCO)C5)[C@@H]3C2)[C@@H]1O (stereo not given in full)	none (no result: Rab9 prom act, NPC1 promoter act, ELG1 genotoxic, FLuc counter)
O=C(NNc1nc2ccc(F)cc2s1)c1cccc(F)c1	FLuc counter inconclusive
CCCCC/C=C\C/C=C\C/C=C\C/C=C\CCCC(=O)O[C@H](COCCCCCCCCCCCCCCCC)COP(=O)([O-])OCC[N+](C)(C)C	none (no result: Rab9 prom act, NPC1 promoter act, ELG1 genotoxic, FLuc counter)
CC(=O)Nc1cc(C(=O)OCC(=O)c2ccc(C)cc2)ccc1C	SMN2 splice up inconclusive, Rab9 prom act 2.24µM, NPC1 promoter act 3.98µM, ELG1 genotoxic inconclusive, FLuc counter 6.01µM
Cn1c2ccccc2c2cnn(CC(=O)NCCCN3CCCCC3)c(=O)c21	none (no result: Rab9 prom act, NPC1 promoter act, ELG1 genotoxic)
COC(=O)c1ccc(N2NC(=O)/C(=C/c3cc(OC)c(OC)c(OC)c3)C2=O)cc1	FLuc counter 19µM (no result: SMN2 splice up)
CCn1cc(C2=NC(c3ccccc3)CO2)c2ccccc21 (stereo not given)	FLuc counter inconclusive
O=C(Nc1sc(-c2ccccc2)cc1C(=O)O)c1ccccc1	Rab9 prom act 2.8µM, NPC1 promoter act 3.2µM, FLuc counter inconclusive (no result: SMN2 splice up)
CCOC(=O)N1CCc2c(sc(NCc3cccc(F)c3)c2C(=O)Nc2ccc(OCC)cc2)C1	FLuc counter 24µM (no result: SMN2 splice up, Rab9 prom act, NPC1 promoter act, ELG1 genotoxic)
N#C/C(=C\c1ccc(-c2ccccc2[N+](=O)[O-])o1)C(N)=O	none (no result: SMN2 splice up)
Cc1ccc(-n2cc(CNC(C)c3cnn(C)c3C)c(-c3ccc(F)cc3)n2)cc1 (stereo not given)	FLuc counter 15µM (no result: SMN2 splice up)
O=C(Nc1cccc(S(=O)(=O)Nc2ccccc2F)c1)c1ccc2ccccc2n1	FLuc counter 19µM
Cc1nc2cc(NC(=O)Nc3ccc(N4CCOCC4)cc3)ccc2n1C	none
CC1=C2[C@@H]([C@H](C)CC[C@H]2/C=C(\C)C(=O)O)[C@H](O)C1	none (no result: Rab9 prom act, NPC1 promoter act, ELG1 genotoxic, FLuc counter)
CCOC(=O)c1cnn(-c2ncnc3sc(CC)cc23)c1N	FLuc counter 13.5µM
